Test [1] in a line: inhibitors of TNFa-induced NFkB p65 translocation, primary screen, imaging, HUVEC, MLSMR starter and 10KST1 sets (AID 438;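 active = inhibition above 20% together with a positive visual image hit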;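 also: compound added about 3h40 before a 20 min TNFalpha stimulation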;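 as to inhibition: signal is the nuclear over cytoplasmic p65 intensity ratio per well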). The following applies: HUVEC TNFa-induced p65 nuclear translocation; cell count: measured here: nuclei count (cytotoxicity indicator), at 2.08 µM; inhibition: at 2 µM, stronger effect = higher value, 0% TNFa-plus-vehicle, 100% no-TNFa wells.
Test [2] can be described thus: reduction of polyQ htt aggregates in cells – imaging, exon1htt(103Q)mCFP cells, high-content imaging, primary screen (AID 483;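 active = visual image review flags a hit and inhibition of aggregation exceeds 20%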;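 also: compound exposure lasted 3 days before fixation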;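 as to nuclei count: percent of the per-plate median nuclei count of sample wells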). Conditions: exon1htt(103Q)mCFP cell line, aggregate imaging, at 2 µM; inhibition of aggregation: stronger effect = higher value; nuclei count: measured here: cell count, toxicity.
Test [3] is described as follows: endothelial E-selectin expression blockers – imaging, HUVEC, immunofluorescence, MLSMR starter and 10KST1 sets, primary screen (AID 487;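 active = visually confirmed hit in the image check and inhibition above 20%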;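 as to inhibition: signal is fraction of cell area covered by stained E-selectin grains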;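 as to nuclei count: 100% = median nuclei count of all wells on the same plate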). The following applies: HUVEC TNFalpha-induced E-selectin immunofluorescence imaging, at 2 µM; inhibition: stronger effect = higher value; nuclei count: measured here: cell number, toxicity.
Test [4] addresses Voltage-gated potassium channel subunit beta-2 (Rattus norvegicus) (UniProt P62483). The experiment in a line: inhibitors of rat Kvbeta2 reductase activity – biochemical, NADPH fluorescence, primary screen (AID 622;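 active = fluorescence slope higher than the sample average by over 3 SD, cut at about -0.22 in these data, passing the limit was not always enough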;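 also: slope of raw intensity against log time taken from 70 to 1610 s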). Conditions: recombinant KvBeta, 4-cyanobenzaldehyde reduction, at 10 µM, stronger effect = higher value.
Test [5] has the same target. The experiment in a line: enhancers of rat Kvbeta2 NADPH turnover – biochemical, NADPH fluorescence, primary screen (AID 623;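 active = NADPH fluorescence slope more negative than the mean of all samples by about 3 SD, 99.7% confidence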;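 also: fluorescence intensity change per second fitted from 20 to 320 s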). Conditions: Recombinant KvBeta, NADPH fluorescence decrease slope, 10 min; at 10 µM; stronger effect = lower value.
Test [6] concerns the target Alpha-2C adrenergic receptor (Homo sapiens) (UniProt P18825). The experiment in a line: compounds altering alpha2C-coupled GIRK flux – cell-based, HEK293 alpha2C/GIRK1/2, thallium flux, primary screen (AID 624).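 Also: slope of fluorescence ratio to pre-addition baseline per second over 15 to 24 s.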 The following applies: thallium flux BTC fluorescence, at 10 µM, actives lie on both sides.
The nature of test [7]: blockers of RIG-like receptor reporter activation – cell-based, Sendai virus stimulus, luciferase, 10K MLSCN set, TLR/RLR signaling modifier project, primary screen (AID 602276;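 active = inhibition at or above 50% at 10 µM; inactive = inhibition below 50%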;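 also: firefly luciferase from ISG56 promoter only with Renilla not read in this screen; 0% = Sendai virus plus DMSO and 100% = medium plus DMSO without virus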). Conditions: HEK293 RL24 IRF3 luciferase reporter, at 10 µM, stronger effect = higher value. On the technique in general: In a reporter assay the amount or activity of a reporter protein is the signal.
A short description of test [8]: TLR3 IRF3 reporter activation blockers – cell-based, poly I:C stimulus, luciferase, 10K MLSCN set, primary screen (AID 602277;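 active = inhibition of the reporter signal at or above 50%; inactive = inhibition below 50%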). The following applies: HEK293-TLR3 RL24 IRF3 luciferase reporter, at 10 µM, stronger effect = higher value.

Activity calls are given as the source filed them.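 The calls were made as follows, unless noted: active = fluorescence slope after compound addition differing from the mean of all screened samples at 99.7% confidence, in either direction; inactive = the rest.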

The values below come from PubChem BioAssay.

The term inhibition denotes the drop in the measured response relative to a control, in per cent.

Voltage-gated potassium channel subunit beta-2 (Rattus norvegicus), sequence (P62483 whole entry, looked up): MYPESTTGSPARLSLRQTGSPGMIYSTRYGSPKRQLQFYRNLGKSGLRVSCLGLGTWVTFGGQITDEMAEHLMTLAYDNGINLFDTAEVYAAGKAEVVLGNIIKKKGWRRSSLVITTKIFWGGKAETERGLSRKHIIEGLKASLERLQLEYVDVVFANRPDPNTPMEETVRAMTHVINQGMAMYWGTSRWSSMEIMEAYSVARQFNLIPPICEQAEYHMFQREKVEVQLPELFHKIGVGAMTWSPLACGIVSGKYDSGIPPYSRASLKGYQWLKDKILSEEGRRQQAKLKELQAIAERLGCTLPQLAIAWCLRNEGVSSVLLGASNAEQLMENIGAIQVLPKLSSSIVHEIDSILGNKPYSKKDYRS
Alpha-2C adrenergic receptor (Homo sapiens), sequence (P18825 whole entry, looked up): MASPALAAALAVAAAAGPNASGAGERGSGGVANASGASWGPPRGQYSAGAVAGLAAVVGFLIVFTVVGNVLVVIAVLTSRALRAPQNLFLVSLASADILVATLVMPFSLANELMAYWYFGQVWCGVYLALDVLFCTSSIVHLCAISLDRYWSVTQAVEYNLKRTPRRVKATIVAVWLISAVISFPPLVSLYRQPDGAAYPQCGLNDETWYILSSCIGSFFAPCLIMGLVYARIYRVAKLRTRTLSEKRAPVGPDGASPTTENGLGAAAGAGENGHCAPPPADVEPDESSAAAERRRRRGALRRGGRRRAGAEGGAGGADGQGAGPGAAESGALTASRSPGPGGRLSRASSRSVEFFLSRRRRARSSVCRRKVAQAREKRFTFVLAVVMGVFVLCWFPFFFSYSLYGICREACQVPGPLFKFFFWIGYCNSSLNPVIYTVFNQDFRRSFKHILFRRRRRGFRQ

`COc1ccc(C2C(C(=O)NCCN3CCOCC3)c3ccccc3C(=O)N2C2CCCCC2)cc1` (centres undefined): the cell count in test [1] is 334. In addition, the inhibition in test [1] is 10.1% (inactive); in test [3] it was -93.5% (inactive); in test [7] it was 30.2% (inactive); in test [8], 26% (inactive). Further, in test [2], the inhibition of aggregation is 12.7% (inactive). For the same molecule, the nuclei count in test [2] and in test [3] was 111% throughout. Also, the fluorescence slope in test [4] is -0.611 (inactive). Moreover, the NADPH fluorescence slope in test [5] was -2.8e-05 (inactive). For the same molecule, the slope in test [6] was 0.00399 (inactive).

With `O=C(NCc1cccs1)C1CC(=O)N(C2CCCC2)C1` (centres undefined), the cell count in test [1] was determined as 376. Further, the inhibition was -14.4% (inactive) in test [1], -121% (inactive) in test [3], -9.61% (inactive) in test [7] and -21.8% (inactive) in test [8]. Also, the inhibition of aggregation in test [2] is -18.1% (inactive). Besides, the nuclei count is 97.2% in test [2] and 172% in test [3]. The fluorescence slope in test [4] is -0.56 (inactive). The NADPH fluorescence slope in test [5] was 4.8e-05 (inactive). The slope in test [6] was 0.00628 (inactive).

Regarding `CCOC(=O)CSc1nnc(Cn2c(=O)sc3ccccc32)n1C`, the cell count in test [1] is 475. In addition, the inhibition in test [1] is -8.3% (inactive); in test [3] it was -24.8% (inactive); in test [7], 8.16% (inactive); in test [8], 33.4% (inactive). Besides, the inhibition of aggregation in test [2] was 20.2% (inactive). Further, the nuclei count in test [2] was determined as 106%; in test [3] it was 114%. The fluorescence slope in test [4] is -0.576 (inactive). The NADPH fluorescence slope in test [5] is -4.8e-05 (inactive). The slope in test [6] is 0.00614 (inactive).

Regarding `O=C1c2ccccc2C(=O)N1CC(O)Cn1nnc2ccccc21` (centres undefined), the cell count in test [1] worked out at 480. The inhibition in test [1] is -22.3% (inactive); in test [3] it was -47.9% (inactive); in test [7], 3.12% (inactive); in test [8] it was 4.4% (inactive). Moreover, in test [2], the inhibition of aggregation is -0.2% (inactive). Further, the nuclei count in test [2] came to 116%; in test [3], 99.5%. Also, the fluorescence slope in test [4] was -0.521 (inactive). Also, the NADPH fluorescence slope in test [5] is -4.1e-05 (inactive). In test [6], the slope is 0.00496 (inactive).

As for `COc1ccc(NC(=O)CN2CCN(S(=O)(=O)c3ccc(Cl)cc3)CC2)cc1`, the cell count in test [1] was found to be 333. The inhibition in test [1] is 1.1% (inactive); in test [3] it was 5% (inactive); in test [7] it was 11.8% (inactive); in test [8], 17.3% (inactive). In addition, the inhibition of aggregation in test [2] is 17.3% (inactive). Moreover, the nuclei count came out at 123% in test [2] and 116% in test [3]. The fluorescence slope in test [4] was -0.411 (inactive). Moreover, the NADPH fluorescence slope in test [5] was -2.8e-05 (inactive). Moreover, the slope in test [6] was 0.00382 (inactive).

As to `Cc1csc2nc(CNC(=O)c3ccco3)cn12`, the cell count in test [1] came out at 518. The inhibition in test [1] was -8.8% (inactive); in test [3], -27.7% (inactive); in test [7], -23.7% (inactive); in test [8], -70.6% (inactive). In addition, in test [2], the inhibition of aggregation is -5.9% (inactive). Besides, the nuclei count in test [2] was determined as 90.4%; in test [3] it was 71%. Further, the fluorescence slope in test [4] is -0.511 (inactive). The NADPH fluorescence slope in test [5] was -5.4e-05 (inactive). Also, in test [6], the slope was 0.00553 (inactive).

`COC(=O)CN(c1ccc(C)c(Cl)c1)S(C)(=O)=O`: the cell count in test [1] was 322. Also, the inhibition in test [1] is 4% (inactive); in test [3] it was 13.8% (inactive); in test [7], 13.7% (inactive); in test [8], 19.8% (inactive). Also, in test [2], the inhibition of aggregation was -11.9% (inactive). The nuclei count in test [2] is 117%; in test [3], 110%. The fluorescence slope in test [4] is -0.506 (inactive). Also, the NADPH fluorescence slope in test [5] was -4.6e-05 (inactive). The slope in test [6] was 0.00698 (inactive).

`COC(=O)C1=C(C)OC(N)=C(C#N)C1c1c(C)nn(-c2ccccc2)c1Cl` (centres undefined): the cell count in test [1] was 798. For the same molecule, the inhibition in test [1] was 3.8% (inactive); in test [3], -33.5% (inactive); in test [7], -88.9% (inactive); in test [8] it was -11.8% (inactive). Besides, the inhibition of aggregation in test [2] was 12.3% (inactive). For the same molecule, the nuclei count in test [2] was 107%; in test [3], 126%. For the same molecule, the fluorescence slope in test [4] was -0.524 (inactive). In test [5], the NADPH fluorescence slope is 1e-05 (inactive). The slope in test [6] is 0.00643 (inactive).

Take `CCCNS(=O)(=O)c1ccc(OCC(=O)NCc2ccc3c(c2)OCO3)cc1`: the cell count in test [1] amounted to 434. Also, the inhibition is 1.7% (inactive) in test [1], -93.9% (inactive) in test [3], 12.8% (inactive) in test [7] and 17.9% (inactive) in test [8]. Also, the inhibition of aggregation in test [2] is -1.9% (inactive). The nuclei count in test [2] was 108%; in test [3] it was 106%. Also, the fluorescence slope in test [4] was -0.368 (inactive). The NADPH fluorescence slope in test [5] is -6.9e-05 (inactive). In test [6], the slope is 0.00408 (inactive).

Regarding `COc1ccc(N2C(=O)CC(N3CCCC4CCCCC43)C2=O)cc1` (centres undefined), the cell count in test [1] was found to be 577. Besides, the inhibition in test [1] is -11.4% (inactive); in test [3], -13.4% (inactive); in test [7], 8.26% (inactive); in test [8], 35.7% (inactive). Also, the inhibition of aggregation in test [2] was 3.7% (inactive). Further, the nuclei count turned out to be 107% in test [2] and 79.8% in test [3]. Moreover, the fluorescence slope in test [4] was -0.423 (inactive). Further, the NADPH fluorescence slope in test [5] is -3.7e-05 (inactive). Besides, the slope in test [6] is 0.00354 (inactive).

As for `CN1CCN(CC#CCC(O)(c2ccccc2)C2CCCC2)CC1` (centres undefined), the cell count in test [1] came out at 415. The inhibition in test [1] is 2.2% (inactive); in test [3], -21.3% (inactive); in test [7] it was 7.06% (inactive); in test [8], 4.71% (inactive). In test [2], the inhibition of aggregation was -1.8% (inactive). The nuclei count in test [2] was 99.7%; in test [3], 118%. The fluorescence slope in test [4] was -0.428 (inactive). The NADPH fluorescence slope in test [5] was -4.8e-05 (inactive). Also, the slope in test [6] was 0.00551 (inactive).

For `CCCOc1ccc(NC2=CC(=O)CC(C)(C)C2)cc1`, in test [1], the cell count was 342. Also, the inhibition in test [1] is 3.8% (inactive); in test [3], -89.3% (inactive); in test [7], -1.23% (inactive); in test [8], -12.8% (inactive). Moreover, the inhibition of aggregation in test [2] was -7.1% (inactive). Besides, the nuclei count in test [2] came to 119%; in test [3] it was 117%. In addition, in test [4], the fluorescence slope was -0.405 (inactive). For the same molecule, the NADPH fluorescence slope in test [5] is -4.9e-05 (inactive). For the same molecule, the slope in test [6] was 0.00457 (inactive).

As to `CC(=O)Nc1cccc(NC(=O)c2ccco2)c1`, the cell count in test [1] is 286. Besides, the inhibition is 2.5% (inactive) in test [1], -72.9% (inactive) in test [3], 5.39% (inactive) in test [7] and 26.7% (inactive) in test [8]. For the same molecule, in test [2], the inhibition of aggregation is -7.1% (inactive). Moreover, the figures for the nuclei count in test [2] and in test [3] were 122% and 131%, respectively. Further, the fluorescence slope in test [4] is -0.391 (inactive). Further, the NADPH fluorescence slope in test [5] was 2.6e-05 (inactive). Further, in test [6], the slope is 0.00425 (inactive).

`Cc1nn(-c2ccccc2)c(C)c1/C=N/O`: in test [1], the cell count worked out at 739. Moreover, the inhibition in test [1] was -3.9% (inactive); in test [3], 25% (inactive); in test [7], -8.9% (inactive); in test [8], -14.8% (inactive). In addition, the inhibition of aggregation in test [2] was -3.1% (inactive). Further, the nuclei count in test [2] came to 93.7%; in test [3], 94.2%. The fluorescence slope in test [4] is -0.446 (inactive). Also, the NADPH fluorescence slope in test [5] is 2.9e-05 (inactive). Also, the slope in test [6] is 0.00603 (inactive).
